Assay results: PubChem BioAssay (Tox21)
Records with an inconclusive call do not appear. Unmarked numbers belong to inactive results. Calls of active or inactive are those of the source. The call rests on the fitted dose curve.

experiment: p53 small molecule agonists, cell-based qHTS assay: qHTS cell viability counter screen (AID 1963581); details: p53RE-bla HCT-116 viability, ATP luminescence, 16 h; series mostly up to 66 µM; activity change, negative = cytotoxicity: at the top concentration; further: nearly all actives have a fitted effect of over 45% in size
From the text: National Center for Advancing Translational Sciences [NCATS]
Division of Preclinical Innovation [DPI]
U.S. Environmental Protection Agency [EPA]
National Institutes of Environmental Health Sciences [NIEHS]
National Toxicology Program [NTP]
U.S. Food and Drug Administration [FDA]
p53, a tumor suppressor protein, is activated following cellular insult, including DNA damage and other cellular stresses. The activation of p53 regulates cell fate by inducing DNA repair, cell cycle arrest, apoptosis, or cellular senescence. The activation of p53, therefore, is a good indicator of DNA damage and other cellular stresses. The CellSensor p53RE-bla HCT-116 cell line (Invitrogen) contains a stably integrated beta-lactamase reporter gene under control of the p53 response elements. The activation of the reporter gene under culture conditions can be detected by fluorescence intensity. This cell line was used to screen the Tox21 compound library in a 1536-well plate format and to identify agonists that activate the p53 signaling pathway. The cytotoxicity of the Tox21 compound library against the p53 RE-bla HCT-116 cell line was tested in parallel by measuring the intra cellular ATP content in the same wells.
Tox21 Assay Protocol Summary:
The p53RE-bla cells were dispensed at 4,000 cells/5 ul/well in 1536-well black wall/clear bottom plates using a Multidrop dispenser. After the assay plates were incubated at a 37 C/5% CO2 incubator for 5 hours, 23 nL of compounds dissolved in DMSO, positive controls or DMSO only was transferred to the assay plate by a pin tool. The plates were incubated at 37 C for 16 hours. After 1 uL of LiveBLAzerTM B/G FRET substrate was added using a Flying Reagent Dispenser, the plates were incubated at room temperature for 2 hours, and fluorescence intensity was measured by an Envision plate reader. For cell viability readout that measures cytotoxicity, 4 ul/well of CellTiter-Glo reagent was added into the assay plates using a Flying Reagent Dispenser. After 30 min incubation at room temperature, the luminescence intensity in the plates was measured using a ViewLux plate reader.
On the % scale 0 is the no-effect control and ±100 the full control effect; potency means the concentration at half of the fitted maximal effect.

Compared with CCn1cc(C(=O)O)c(=O)c2cc(F)c(N3CCNCC3)nc21, CC(=O)Oc1cc2c(s1)CCN(C(C(=O)C1CC1)c1ccccc1F)C2 (stereo not given) is higher in “activity change, negative = cytotoxicity” value: -0.578% [at 30.3 µM] for the first, 8.46% [at 30.3 µM] for the second.

Going from CCCCCCCCCCCCCCCCOP(=O)([O-])OCC[N+](C)(C)C to C[N+](C)(C)CCOC(=O)CCC(=O)OCC[N+](C)(C)C, the “activity change, negative = cytotoxicity” value falls from 26.9% [at 30.3 µM] to 3.73% [at 30.3 µM].

Compared with C[C@]12CCC(=O)C=C1CC[C@@H]1[C@@H]2CC[C@@]2(C)[C@H]1CC[C@]2(O)C(=O)CO, Cc1nc2n(c(=O)c1CCN1CCC(c3noc4cc(F)ccc34)CC1)CCCC2 is lower in “activity change, negative = cytotoxicity” value: 4.82% [at 30.3 µM] for the first, -13.8% [at 30.3 µM] for the second.

Compared with CCN(CC)CCOc1ccccc1C(=O)CCc1ccccc1, c1ccc(C(O[C@H]2CCCN(CCc3ccc4c(c3)OCO4)C2)c2ccccc2)cc1 is lower in “activity change, negative = cytotoxicity” value: 24.8% [at 30.3 µM] for the first, 0.354% [at 30.3 µM] for the second.

Going from CC(CN(C)C)C(C)(O)Cc1ccc(Cl)cc1 (stereo not given) to CN(C)C/C=C(/c1ccc(Br)cc1)c1cccnc1, the “activity change, negative = cytotoxicity” value rises from -9.84% [at 30.3 µM] to 15.5% [at 30.3 µM].

Going from COc1cc2c3cc1Oc1cc(ccc1O)C[C@@H]1c4c(cc(OC)c(O)c4Oc4ccc(cc4)C[C@@H]3N(C)CC2)CC[N+]1(C)C to O=C1[C@H](CC[C@H](O)c2ccc(F)cc2)[C@@H](c2ccc(O)cc2)N1c1ccc(F)cc1, the “activity change, negative = cytotoxicity” value rises from -5.53% [at 30.3 µM] to 19.1% [at 30.3 µM].

First: NC(N)=NC(=O)Cc1c(Cl)cccc1Cl
Second: Nc1nnc(-c2cccc(Cl)c2Cl)c(N)n1
The “activity change, negative = cytotoxicity” value of the first is lower: -13.1% [at 30.3 µM] for the first, 18.5% [at 30.3 µM] for the second.

Compared with CC(=O)OCC[N+](C)(C)C, CCOC(=O)OCC/C(SC(=O)OCC)=C(\C)N(C=O)Cc1cnc(C)nc1N is higher in “activity change, negative = cytotoxicity” value: -5.18% [at 30.3 µM] for the first, 1.15% [at 30.3 µM] for the second.

In the case of Cc1cc(N)c2cc(NC(=O)Nc3ccc4nc(C)cc(N)c4c3)ccc2n1, the “activity change, negative = cytotoxicity” value is reported as -15.6% [at 30.3 µM].

With CC(C)[C@H](N)C(=O)OCCOCn1cnc2c(=O)[nH]c(N)nc21 the Potency was 1.78 µM (active).
In the case of CCCCCCCC[N+](CCCCCCCC)(CCCCCCCC)CCCCCCCC, the Potency is reported as 4.57 µM (active).

First: CCOC(=O)CC(=O)c1cc(F)c(Cl)nc1Cl
Second: CCOC(=O)CC(C)O (stereo not given)
The “activity change, negative = cytotoxicity” value of the first is lower: -12.7% for the first, 10.4% for the second.

First: CC1CCC(C(C)CS)CC1S (stereo not given)
Second: CC[C@@H](N)CO
The “activity change, negative = cytotoxicity” value of the first is higher: 12.1% for the first, -8.2% for the second.

Going from CCCCCCCCC(=O)Cl to CCOC(=O)C(C)(C)C, the “activity change, negative = cytotoxicity” value rises from -4.02% to -2.02%.

Going from C=CC(C)C#N (stereo not given) to CC(C)Nc1nc(N)nc(Cl)n1, the “activity change, negative = cytotoxicity” value rises from 1.31% to 4.87%.

Going from Cc1c(N)cccc1Cl to Nc1cccc(S(=O)(=O)O)c1, the “activity change, negative = cytotoxicity” value rises from -20.3% to 0%.

Going from CC(C)CC(=O)C1C(=O)c2ccccc2C1=O to CCOC(=O)Cc1cccc2ccccc12, the “activity change, negative = cytotoxicity” value falls from 9.55% to 1.86%.

First: O=C(O)c1cc(Cl)cc(Cl)c1O
Second: COc1ccc(C(=O)c2ccc(OC)cc2O)c(O)c1
The “activity change, negative = cytotoxicity” value of the first is lower: -16% for the first, 25.1% for the second.

Compared with O=C(OCC(COC(=O)c1ccccc1)(COC(=O)c1ccccc1)COC(=O)c1ccccc1)c1ccccc1, c1ccc(C[P+](c2ccccc2)(c2ccccc2)c2ccccc2)cc1 is higher in “activity change, negative = cytotoxicity” value: -10.2% for the first, 3.44% for the second.

First: N#CC1(N)CCCCC1
Second: CC(C)(O)c1coc(S(=O)(=O)NC(=O)Nc2c3c(cc4c2CCC4)CCC3)c1
The “activity change, negative = cytotoxicity” value of the first is higher: -11.1% for the first, -13.4% for the second.

First: COc1ccccc1NC(=O)c1cc2ccccc2cc1O
Second: CCc1ccc(O)c(OC)c1
The “activity change, negative = cytotoxicity” value of the first is higher: -15.1% for the first, -17.9% for the second.

With C/C=C/C(=O)CC the activity change, negative = cytotoxicity was 7.07% [at 13.5 µM].
